# Only some compounds are listed: those with a hit (about 1.6% of all), similar ones and a draw of the others.
# KCNQ2 inh – blocks the rat KCNQ2 potassium channel; O88943; AID 2156; CHO-K1 KCNQ2, FluxOR thallium flux, 20 min; hits give low values; 310,000 compounds, 1.1% hits; B-score at 10 µM;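 active = fluorescence ratio B-score at most minus 3 library SDs, with starting brightness B-score within 2 library SDs, cut at about -5.5 in these data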
# KCNQ2 enhance – potentiators of rat KCNQ2 potassium channel; O88943; CHO-K1 KCNQ2, FluxOR thallium flux fluorescence; hits give high values; B-score at 10 µM; 310,000 compounds, 0.54% hits; AID 2239;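 active = fluorescence ratio B-score at least 3 SD of library B-scores, with initial fluorescence B-score within 3 of them, cut at about 5.3 in these data; same plate scores as AID 2156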;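 also: B-score of peak minus minimum over baseline fluorescence ratio after K+ and Tl+ stimulus; positive B-score means potentiation of KCNQ2 with more thallium influx and brighter signal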
# Kir21 confirm – confirmation of mouse Kir2.1 potassium channel inhibitors; shares compounds with KCNQ2 enhance; Kir2.1-expressing cells, FluxOR thallium flux fluorescence; hits give low values; Tl flux remaining, % of negative control (hits give low values), % at 10 µM; 2,300 compounds, 41% hits;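 active = Primary-screen hit whose thallium flux fell at least 3 control SD below untreated wells in both duplicates, with normal baseline fluorescence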;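 also: 0% = blank wells without stimulus and 100% = stimulated no-compound controls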
# HEK293 ctr – alters thallium flux in parental HEK293 cells, Kir2.1 counter-screen | shares compounds with KCNQ2 enhance | FluxOR signal as % of negative control (100 = no effect), % at 10 µM | 2,300 compounds, 19% hits | FluxOR thallium flux fluorescence; 0% = unstimulated blank wells | AID 2105;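 active = dye signal at least 3 control SD above or below untreated wells in both duplicates, raw fluorescence within 3, either direction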;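 also: percent is based on the flux ratio of peak minus minimum fluorescence over baseline F0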
# CHO-K1 ctr – parental CHO-K1 activity in KCNQ2 potentiator counter-screen; 1,200 compounds, 43% hits; activity increase over 3SD of controls, % at 10 µM; shares compounds with KCNQ2 enhance; parental CHO-K1 cells, FluxOR thallium flux fluorescence; zero = vehicle mean+3SD, 100% = vehicle-minus-blank window;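 active = signal rise of at least 3 SD above the untreated control mean, in both duplicate wells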;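 also: counter screen of KCNQ2 potentiator hits so any rise reflects channel-independent effects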
# KCNQ1 pot spec – tests whether KCNQ2 potentiators also act on human KCNQ1; shares compounds with KCNQ2 enhance; CHO KCNQ1 stable, FluxOR thallium flux fluorescence; beyond 3SD, as % of vehicle-control signal; activation over 3SD threshold, % at 10 µM; 1,200 compounds, 28% hits; AID 2283;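 active = fluorescence ratio rise of at least 3 SD of vehicle wells above their mean, in both replicate wells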;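 also: 0% = vehicle mean plus 3 SD and 100% = vehicle minus unstimulated blank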
# Target sequence (P51787 whole entry, looked up): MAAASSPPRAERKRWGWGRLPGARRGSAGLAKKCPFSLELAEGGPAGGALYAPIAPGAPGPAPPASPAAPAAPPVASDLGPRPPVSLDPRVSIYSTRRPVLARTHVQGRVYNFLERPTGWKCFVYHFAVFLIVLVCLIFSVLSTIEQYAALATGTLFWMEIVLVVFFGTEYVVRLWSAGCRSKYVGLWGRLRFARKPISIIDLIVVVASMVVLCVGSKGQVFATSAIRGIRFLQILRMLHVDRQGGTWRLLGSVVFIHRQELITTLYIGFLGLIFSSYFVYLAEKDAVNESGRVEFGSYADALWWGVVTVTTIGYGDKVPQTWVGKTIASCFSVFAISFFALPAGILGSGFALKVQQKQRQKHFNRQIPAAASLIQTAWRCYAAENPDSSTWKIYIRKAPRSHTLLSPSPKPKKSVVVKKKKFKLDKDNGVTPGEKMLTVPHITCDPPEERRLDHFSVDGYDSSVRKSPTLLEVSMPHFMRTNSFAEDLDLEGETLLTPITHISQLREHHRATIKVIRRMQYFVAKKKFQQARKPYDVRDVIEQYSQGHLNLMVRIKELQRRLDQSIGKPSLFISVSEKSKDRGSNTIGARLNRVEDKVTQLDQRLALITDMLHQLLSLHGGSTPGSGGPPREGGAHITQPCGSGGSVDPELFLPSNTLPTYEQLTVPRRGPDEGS
# KCNQ2 pot conf – confirmation of rat KCNQ2 potassium channel potentiators | shares compounds with KCNQ2 enhance | CHO-KCNQ2 cells, FluxOR thallium flux fluorescence | potentiation, less the hit threshold, % at 10 µM | 1,200 compounds, 68% hits | AID 2287;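 active = fluorescence ratio rising 3 SD or more over the vehicle control mean in both replicates, plus primary screen hit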;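 also: peak minus minimum thallium fluorescence divided by baseline after K/Tl stimulus; 0% = vehicle mean plus 3 SD and 100% = vehicle minus unstimulated blank difference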
# Kir21 spec – mouse Kir2.1 off-target activity of KCNQ2 potentiators; shares compounds with KCNQ2 enhance; 1,200 compounds, 2% hits; HEK293 Kir2.1, FluxOR thallium flux fluorescence; activity over 3SD threshold, % at 10 µM;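 active = fluorescence ratio rise of at least 3 SD above the vehicle-control mean, seen in both replicates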;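 also: 0% = vehicle mean plus 3 SD and 100% = vehicle minus no-stimulus blank window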
# KCNQ2 W236L MoA – KCNQ2 potentiators acting on retigabine-insensitive rat KCNQ2 W236L mutant; CHO KCNQ2-W236L, automated patch clamp current; 940 compounds, 10% hits; shares compounds with KCNQ2 enhance; current increase over 3SD of negative controls (%), hits give high values, % at 25 µM; AID 2558;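 active = current increase at least 3 SD of the untreated controls above them in both duplicate recordings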
# The depositor's hits bear a star; i = inactive; nt = not tested or not shown.
SMILES,KCNQ2 inh,KCNQ2 enhance,Kir21 confirm,HEK293 ctr,others
O=C(O)c1cccc(-n2nnnc2SCc2ccccn2)c1,i,nt,nt,nt,
CSc1ccc(S(=O)(=O)Nc2ccc(S(=O)(=O)Nc3ccc(C)cc3)cc2)cc1,i,nt,nt,nt,
CN(C(=O)COC(=O)c1ccc2c(=O)n3c(nc2c1)CCC3)C1CCS(=O)(=O)C1 (stereo not drawn),i,0.79,nt,nt,
CSc1nc2c(c(=O)[nH]1)C(c1ccc(Cl)cc1)CC(=O)N2 (stereo not drawn),i,nt,i,i,
CC(C)CN1CCC(=O)N([C@H](CO)c2ccccc2)CC1,i,0.31,nt,nt,
O=C(O)c1ccc(N2CCN(Cc3ccc4c(c3)OCO4)CC2)c([N+](=O)[O-])c1,i,nt,nt,nt,
CC(C)OC(=O)c1cc2c(ccn2C)n1CC(=O)N1CCC(Cc2ccccc2)CC1,i,9.9*,i,i,CHO-K1 ctr=40*;KCNQ1 pot spec=70*;KCNQ2 pot conf=7.1*;Kir21 spec=-20;KCNQ2 W236L MoA=i
COc1ccc(CNCc2cccc(Cl)c2)cc1,i,0.35,nt,nt,
Cc1nn(-c2ccc(Cl)cc2)c(Cl)c1/C=N/NC(=O)c1ccc(NS(=O)(=O)c2cccs2)cc1,i,nt,nt,nt,
O=c1ccn(CCCBr)c(=O)[nH]1,i,0.22,nt,nt,
Clc1ccc(CNC2CCN(Cc3ccccc3)CC2)cc1,i,nt,28%*,i,
NC(=O)c1cccc(N=Cc2cc(Cl)cc(Cl)c2O)c1,i,13*,i,i,CHO-K1 ctr=4.4*;KCNQ1 pot spec=31*;KCNQ2 pot conf=22*;Kir21 spec=-13;KCNQ2 W236L MoA=i
Cc1ccnn1CCC(=O)N1CCCC(Nc2ccc(F)c(F)c2)C1 (stereo not drawn),i,nt,nt,nt,
COc1cc2ccccc2cc1C(=O)Nc1nnc(-c2ccncc2)o1,i,nt,nt,nt,
Cc1ccc(N2C(=O)CC(NNC(=O)Cc3ccc(F)cc3)C2=O)cc1Cl (stereo not drawn),i,1,nt,nt,
O=C(CNC(=O)c1ccc(Cl)cc1Cl)OCC(=O)N1CCCC1=O,i,nt,nt,nt,
CCCCn1c(=N)n(CC(=O)c2ccco2)c2ccccc21,i,2.2,nt,nt,
O=C(O)/C(CC(=O)c1ccc(Cl)cc1)=N/Nc1ccc([N+](=O)[O-])cc1[N+](=O)[O-],i,7.7*,i,i,CHO-K1 ctr=-9;KCNQ1 pot spec=-8;KCNQ2 pot conf=32*;Kir21 spec=-50;KCNQ2 W236L MoA=i
C=CCNCCCCOc1c(Cl)cc(C)cc1Br,i,0.5,35%*,i,
CCOC(=O)c1cc2c(=O)n3ccccc3nc2n(CCCOC)c1=NC(=O)C(C)(C)C,i,1.1,nt,nt,
O=C(Cc1ccccc1)N/N=C/c1cc(Br)cc(Cl)c1O,i,6.1*,i,i,CHO-K1 ctr=4.8*;KCNQ1 pot spec=-20;KCNQ2 pot conf=20*;Kir21 spec=-34;KCNQ2 W236L MoA=25%*
O=C(COc1ccc2ccccc2c1)NNC(=O)C(=O)Nc1ccccc1,i,12*,i,i,CHO-K1 ctr=-5;KCNQ1 pot spec=-7;KCNQ2 pot conf=-10;Kir21 spec=-38;KCNQ2 W236L MoA=i
CC(=O)NNc1nc(-c2ccccc2)c2cc(Br)ccc2n1,i,nt,nt,nt,
COc1cccc(CC(NC(C)=O)C(=O)NC2CCN(C(=O)c3ccc(Cl)cc3)CC2)c1OC (stereo not drawn),i,0.18,nt,nt,
N#CC(c1ccc(O)cc1)c1ncc(C(F)(F)F)cc1Cl (stereo not drawn),i,2.2,48%*,i,
SMILES,KCNQ2 inh,KCNQ2 enhance,Kir21 confirm,HEK293 ctr,others
Cc1cc(-n2c(C)cc(C(=O)CCl)c2C)no1,i,0.13,nt,nt,
Cc1ccc(C(C)NC(=S)NC2CCCCC2)cc1C (stereo not drawn),i,25*,i,i,CHO-K1 ctr=-30;KCNQ1 pot spec=8.7*;KCNQ2 pot conf=103*;Kir21 spec=-51;KCNQ2 W236L MoA=i
Cn1nc(C(F)(F)F)c2cc(C(=O)Nc3ccc(C(F)(F)F)cc3)sc21,i,2,nt,nt,
CC(NC(=O)Cc1ccccc1)c1ccc(F)cc1 (stereo not drawn),i,1,nt,nt,
CCOc1ccccc1NC(=O)NC1(C(=O)N2CCN3CCCC3C2)CCCCC1 (stereo not drawn),i,21*,i,i,CHO-K1 ctr=-20;KCNQ1 pot spec=-13;KCNQ2 pot conf=-22;Kir21 spec=-39
CCNC(=S)N/N=C1\C(=O)c2cccc3cccc1c23,i,1.7,nt,nt,
c1ccc(-c2ccccc2OCCOCCN2CCc3ccccc3C2)cc1,i,nt,50%*,i,
Cc1ccc(NC(=O)CN2CCC(NC(=O)Cc3ccccc3)CC2)c(C)c1,i,nt,nt,nt,
Cc1cccc(C)c1NC(=O)CN1CCc2ccccc2C1,i,1.1,nt,nt,
NCC12CC3CC(C1)CC(c1ccc(Br)cc1)(C3)C2,i,nt,34%*,i,
C=C(C)CNC(=O)C1CCC(=O)N(CCCc2ccccc2)C1 (stereo not drawn),i,nt,nt,nt,
Cc1ccc(C)c(N2CCN(C(=O)COc3cc(=O)n(C)c4ccccc34)CC2)c1,i,nt,nt,nt,
CCOc1ccc(-n2cc(-c3ccccc3)c3c(=S)nc[nH]c32)cc1,i,6.9*,i,148%*,CHO-K1 ctr=11*;KCNQ1 pot spec=-16;KCNQ2 pot conf=0.0*;Kir21 spec=-27;KCNQ2 W236L MoA=i
CCOc1cc(CNn2cnnc2)cc(Br)c1OCC(=O)NC(C)(C)C,i,0.87,nt,nt,
CCOCCCNC(C(=O)Nc1ccc(OC)c(Cl)c1)c1ccccc1 (stereo not drawn),i,nt,nt,nt,
O=C(NC12CC3CC(CC(C3)C1)C2)c1ccc(N2CCNCC2)c([N+](=O)[O-])c1,i,0.59,nt,nt,
C=C1CCN([C@@H](Cc2ccccc2)C(=O)NCc2ccccc2)S(=O)(=O)c2ccccc21,i,nt,nt,nt,
O=C(CC1CC2CCC1C2)NCc1cccs1 (stereo not drawn),i,5.3*,i,i,CHO-K1 ctr=-18;KCNQ1 pot spec=27*;KCNQ2 pot conf=13*;Kir21 spec=-36;KCNQ2 W236L MoA=i
CN1C(C(=O)NCc2ccco2)=CC(c2ccc(F)cc2)=NS1(=O)=O,i,0.17,nt,nt,
Cc1ccc(C(CC(=O)c2ccc(Cl)cc2)C(=O)O)cc1 (stereo not drawn),i,nt,nt,nt,
CCOC(=O)CNC(c1ccccc1)c1cc(Br)ccc1NC(C)=O (stereo not drawn),i,nt,nt,nt,
CC(C)(C)OC(=O)N[C@@H](Cc1ccccc1)c1nnc(S(=O)(=O)Cc2cccc(F)c2)o1,i,nt,nt,nt,
COC(=O)c1cc(-c2c(-c3ccc4c(c3)OCO4)noc2-c2ccsc2)cc([N+](=O)[O-])c1,i,nt,nt,nt,
Cc1cc(C)n2nc(C(=O)OCC(=O)N3C(C)CCCC3C)nc2n1 (stereo not drawn),i,nt,nt,nt,
CCOC(=O)C1CCN(S(=O)(=O)c2c(Cl)ccc3nonc23)CC1,i,nt,nt,nt,
O=c1[nH]c(C(F)(F)F)nc2ccccc12,i,0.68,nt,nt,
CCCCCCCCNc1ncnc2ccccc12,i,nt,i,128%*,
CCOc1ccc(OCC)c(NC(=O)CN2CCN(c3cccc(C)c3)CC2)c1,i,1.9,nt,nt,
Cc1nc(N)nc(N)c1CCCc1ccc(Cl)c(Cl)c1,i,nt,37%*,68%*,
